# ClpP mod = qHTS Assay for Activators of ClpP. ATP-dependent Clp protease proteolytic subunit (Bacillus subtilis (strain 168)), P80244. purified B. subtilis ClpP, FRET peptide cleavage, 20 min. Potency, µM (top dose mostly 57.5 µM). 340,000 tested, 1.9% active; active means well fitted falling curve with a large enough effect; inconclusive means small, poorly fitted or top-dose-only effect; inactive means no such curve, though single readings can be large or run the other way; further: the source files actives as falling curves though it sought activators and does not explain the sign; nearly all actives have a fitted effect of over 65% in size
# Target sequence (P80244 whole entry, looked up): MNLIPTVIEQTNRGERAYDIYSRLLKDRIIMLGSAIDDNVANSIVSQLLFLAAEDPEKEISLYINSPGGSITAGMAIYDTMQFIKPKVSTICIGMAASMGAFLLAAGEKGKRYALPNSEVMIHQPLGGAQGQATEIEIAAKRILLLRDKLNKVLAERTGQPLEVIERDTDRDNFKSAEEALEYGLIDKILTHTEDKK
#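 Buffer: 100 mM Tris/HCl pH8, 100 mM KCl, 0.05% low protease BSA, 2.5% glycerol, 0.01% Tween-20. ClpP 10 microg/mL final; 20 min RT; delta FRET normalized to ADEP and DMSO controls.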
# p53 reactivation = restores transcriptional activity of mutant p53. 320,000 tested, 0.063% active. Potency, µM (series often up to 92.2 µM), actives largely listed as activators. H1299 p53-A138V BP100-luciferase reporter, luminescence, 24 h. AID 504706; further: nearly all actives have a fitted effect of over 45% in size
#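 p53-null H1299 cells stably carrying temperature-sensitive p53-A138V and a BP100-luciferase reporter were pinned with compounds (4-point, 1:5 series) and held 24 hrs at 37 deg C. Luminescence was read 10 min after detection reagent.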
# B2AR arrestin = recruits beta-arrestin to the human beta2-adrenergic receptor; Potency, µM (series often up to 46.1 µM), usual class: activators; P07550; beta-arrestin recruitment to beta2AR, cell-based reporter; AID 492947; 330,000 tested, 0.02% active; further: nearly all actives have a fitted effect of over 65% in size
# Target sequence (P07550 whole entry, looked up): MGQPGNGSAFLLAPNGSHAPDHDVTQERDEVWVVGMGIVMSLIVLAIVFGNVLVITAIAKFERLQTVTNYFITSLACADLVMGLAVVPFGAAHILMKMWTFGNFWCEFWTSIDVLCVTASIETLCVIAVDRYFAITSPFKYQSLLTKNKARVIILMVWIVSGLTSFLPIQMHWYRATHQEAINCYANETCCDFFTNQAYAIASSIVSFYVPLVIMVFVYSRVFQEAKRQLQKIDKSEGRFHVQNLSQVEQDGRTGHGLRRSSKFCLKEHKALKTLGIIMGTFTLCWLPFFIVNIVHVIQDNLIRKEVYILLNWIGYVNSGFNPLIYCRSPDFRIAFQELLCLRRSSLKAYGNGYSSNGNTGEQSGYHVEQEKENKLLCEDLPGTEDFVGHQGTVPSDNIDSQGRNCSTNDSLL
# Mito fusion yeast = inhibitors of mitochondrial division or activators of mitochondrial fusion; S. cerevisiae fusion-defective mutant growth rescue, CellTiterGlo 48 h; Potency, µM (highest dose often 46.1 µM), most hits filed as activators; 320,000 tested, 0.23% active; AID 485298; further: nearly all actives have a fitted effect of over 45% in size
#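 Compounds are tested for their ability to restore growth of mitochondrial fusion-defective yeast strains at non-permissive 37C in YPEG medium over 48 hours. Viability is quantified by luciferase luminescence.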
# uPA generation = inhibitors of cell surface uPA generation; cell surface uPA generation assay, qHTS; 330,000 tested, 0.31% active; AID 540303; Potency, µM (series often up to 38.3 µM), hits mostly inhibitors; active means well fitted inhibition curve with a large enough effect; inconclusive means small, poorly fitted or top-dose-only effect; inactive means no such curve, though single readings can be large or run the other way; tested in mouse RAW 264.7 cells; further: nearly all actives have a fitted effect of over 55% in size
# Giardia kill = kills Giardia lamblia; Giardia lamblia trophozoite viability; activity change, % at 7.66 µM, hits read low; 340,000 tested, 0.15% active; in the data active means activity change below about -80%; inconclusive means between about -30% and that limit;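 further: parasites exposed to compound for two days anaerobically before the ATP read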
#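 Giardia trophozoites, 100 cells per well, were exposed to compounds for 48 hrs at 37 deg C under anaerobic conditions; viability was then read as ATP content by bioluminescence after 15-30 min at room temperature.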
# Hits are given with their value; – = inactive; ? = inconclusive; · = no result shown; [ ] = remark or other dose. Only some compounds are listed: those with a hit (about 2.1% of all), similar ones and a draw of the others. Unless noted, the call rests on the fitted dose curve; in most records, active means well fitted curve in the direction sought with a large enough effect; inconclusive means small, poorly fitted or top-dose-only effect, or another doubt; inactive means no such curve, though single readings can be large; an effect the other way counts as inactive or inconclusive.
SMILES,ClpP mod,p53 reactivation,B2AR arrestin,Mito fusion yeast,uPA generation,Giardia kill
O=C(NCc1ccc(Cl)cc1)C(=O)NCC(c1cccnc1)N1CCN(c2ccccc2)CC1 (configuration not stated),–,·,·,·,·,·
CCOC(=O)c1cnc2c(-c3ccc(Cl)cc3)cnn2c1C,·,–,–,–,–,?
O=C(Nc1cccc(C(=O)O)c1)/C(=C\c1ccco1)NC(=O)c1ccccc1Cl,–,–,–,–,–,–
Cc1cccc(N2CC(C(=O)OCC(=O)c3ccc(OC(=O)c4cccs4)cc3)CC2=O)c1C (configuration not stated),32µM,–,–,–,–,–
COc1ccc(NC(C)=O)cc1CP(=O)(c1ccccc1)c1ccccc1,–,–,–,–,–,–
CCCCCn1c(=O)[nH]c2cc(C(=O)N3CCN(c4cccc(Cl)c4)CC3)ccc2c1=O,–,·,·,·,·,·
COc1ccc2oc(-c3ccccc3)c(C(=O)O)c2c1,–,–,–,?,–,–
Cc1cccc(NC(=O)COC(=O)Cc2cccs2)c1C,25µM,–,–,–,–,–
CC1CCCN(C(=O)COC(=O)c2n[nH]c3ccccc23)C1 (configuration not stated),22µM,–,–,–,–,–
CCOC(=O)c1sc2nc(CC(=O)OC)nc(NCc3ccc(Cl)cc3)c2c1C,14µM,–,–,–,·,–
COc1ccc(-n2ncc3c(NC(C)(C)CO)ncnc32)cc1,–,·,·,·,·,·
CCOc1ccc(NC(=O)c2c(C)oc3nc(C)nc(N4CCOCC4)c23)cc1,–,·,·,·,·,·
O=C(CCn1c2c(c3ccccc31)CCCC2)NNC(=O)c1ccccc1C(=O)O,–,–,?,–,–,–
O=C(Nc1cccc(Cl)c1N1CCOCC1)c1ccc([N+](=O)[O-])o1,–,–,–,–,–,-86
COc1cc(C(=O)NCCc2csc(-c3ccc(Cl)cc3)n2)cc(OC)c1OC,–,·,·,·,·,·
O=C(CCCl)Nc1cccc2cccnc12,·,·,·,·,·,–
CN(C)S(=O)(=O)c1ccc(NC(=O)c2cc(-c3cccs3)nc3ccccc23)cc1,16µM,–,–,–,–,–
Cc1ccc(NC(=O)CN2C(=O)S/C(=C/c3ccc(O)c([N+](=O)[O-])c3)C2=O)cc1C,·,–,–,–,–,-82
COCCn1cc(C(=O)N2CCN(C)CC2)c2c3ccccc3n(C)c2c1=O,11.2µM,–,–,–,–,–
COc1cc(Cl)c(C)cc1NC(=O)c1cn(C2CCCC2)c(=O)c2c1c1ccccc1n2C,–,·,·,·,·,·
COCCCNC(=O)c1c(N)n(/N=C/c2cccs2)c2nc3ccccc3nc12,32µM,–,–,–,–,–
O=C(Nc1nc(-c2ccccn2)cs1)c1cccc(S(=O)(=O)N2CCOCC2)c1,–,–,–,–,10µM,–
CCCCCCN1C=CC(=C2C(=O)c3ccccc3C2=O)C=C1,–,–,–,–,?,?
Cc1ccc(C(=O)Nc2nc(-c3ccccn3)cs2)s1,–,?,–,?,4.5µM,–
COc1ccc(OC)c(NC(=O)c2cc3c(=O)n4cccc(C)c4nc3n2C)c1,–,·,·,·,·,·
SMILES,ClpP mod,p53 reactivation,B2AR arrestin,Mito fusion yeast,uPA generation,Giardia kill
COc1ccc(-c2nc(CNS(=O)(=O)c3ccccc3)cs2)cc1,–,·,·,·,·,·
Cc1ccccc1NC(=O)N(O)C1(C#N)CCCCC1,31.6µM,·,·,·,–,–
O=C(Nc1cccc([N+](=O)[O-])c1)c1ccc([N+](=O)[O-])o1,–,·,·,·,·,·
CCN1CCN(c2nc3c(S(=O)(=O)c4ccc(Br)cc4)nnn3c3ccsc23)CC1,–,·,·,·,·,·
O=C(CCC(=O)N1CCN(C2CCCC2)CC1)Nc1nnc(C(F)(F)F)s1,–,–,–,–,–,–
CC(=O)N1CCC2(CC1)CC(=O)c1cc(OCC(=O)NCc3ccco3)ccc1O2,11.2µM,–,–,–,·,–
Cc1ccccc1OCCC(=O)OCC(=O)c1c(N)n(CC(C)C)c(=O)n(C)c1=O,28µM,·,·,·,–,–
Cc1ccc(Nc2nc(-c3c(C)nc4ccccn34)cs2)cc1,28µM,–,–,–,–,–
COC(=O)c1cccc(Nc2nn3c(=O)c4cc5c(cc4nc3s2)OCO5)c1,–,·,·,·,·,·
Cc1cc(OC(C)C(=O)N2CCN(CCc3ccccn3)CC2)ccc1Cl (configuration not stated),–,·,·,·,·,·
CCN1CCN(CCCNC(=O)c2cc3c(=O)[nH]c4ccccc4c3s2)CC1,8.9µM,–,–,–,–,–
Cc1cc(C)c(C)c(S(=O)(=O)N2CCC(C(=O)NNC(=O)c3ccccc3O)CC2)c1C,28µM,–,–,–,–,–
Cc1cc(C)nc(S/C=C/C(=O)c2ccccc2F)n1,35µM,–,?,–,–,–
COCCN(C(=O)COC(=O)/C=C/c1ccc(C(F)(F)F)cc1)c1c(N)n(Cc2ccccc2)c(=O)[nH]c1=O,–,–,–,–,–,–
COc1cc(-c2noc(C)c2C#Cc2ccccn2)cc(OC)c1OC,–,–,–,–,0.35µM,–
COC(=O)c1c(-n2cnnn2)sc(C)c1C,22.4µM,–,–,–,·,–
Cc1ccc2nc(-c3ccc(NC(=O)CCN4C(=O)c5ccccc5C4=O)cc3)sc2c1,–,·,–,–,–,–
O=C(Nc1ccccc1-c1nc2ccccc2[nH]1)c1ccc(S(=O)(=O)N2CCCCC2)cc1,?,–,–,–,·,–
CC(=O)N1[C@@H]2CC3C4CC=C5C[C@@H](O)CC[C@]5(C)C4CC[C@]3(C)[C@@]21C(C)=O (some centres not stated),–,–,–,22µM,–,–
CC1=CC2=NC(=O)CC(C)(C(=O)N(CC(=O)NC(C)(C)C)C3CCCC3)N2C=C1 (configuration not stated),32µM,–,–,–,–,–
Cc1occc1-c1nnc(SCC(=O)c2cc3ccccc3oc2=O)o1,28.2µM,–,–,–,–,–
CCC(=O)NC(=S)Nc1ccccc1F,13µM,–,–,–,–,–
O=C(Nc1ccc2oc(-c3ccccc3F)nc2c1)c1ccc([N+](=O)[O-])o1,–,–,–,–,–,-96
COC(=O)c1ccc2c(c1)N(CC(=O)Nc1cccc(Cl)c1C)C(=O)c1ccccc1S2,–,·,·,·,·,·
COc1cc2ccccc2cc1C(=O)N1CCN(C(C)=O)CC1,?,–,–,–,–,–
COCCn1cc(C(=O)NCc2cccs2)c2c3ccccc3n(C)c2c1=O,20µM,–,–,–,–,–
CN(C1CCCCC1)S(=O)(=O)c1ccc2c(c1)c(=O)c(C(=O)N1CCN(c3ccccc3)CC1)cn2C,–,·,·,·,·,·
CC(=O)c1ccc(NC(=O)C(C)n2nc(-c3ccccc3)ccc2=O)cc1 (configuration not stated),–,·,·,·,·,·

# Screening results from PubChem BioAssay.
